Reference: PubChem BioAssay (Tox21)
Inconclusive results are not listed. Calls of active or inactive are those of the source. Unless noted, the call rests on the fitted dose curve; in most records, active means well fitted curve in the direction sought with a large enough effect in the repeat runs; inconclusive means weak or mixed curves; inactive means no such curve, though single readings can be large; an effect the other way counts as inactive or inconclusive.

Experiments:
[1] = qHTS assay to identify small molecule antagonists of the estrogen receptor alpha (ER-alpha) signaling pathway using the BG1 cell line in the presence of 0.1 nM 17-beta-estradiol - cell viability counter screen (AID 1259241); further: nearly all actives have a fitted effect of over 40% in size
Summary of the method: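 Following 5 days in phenol red-free medium with charcoal-stripped serum, VM7Luc4E2 cells received test compounds alongside 0.1 nM 17beta-estradiol (final) at 37C for 22 hr. Live cells were then quantified via protease-substrate fluorescence.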

[2] = qHTS assay to identify small molecule antagonists of the androgen receptor (AR) signaling pathway using the MDA cell line in the presence of 0.5 nM R1881 - cell viability counter screen (AID 1259242); further: nearly all actives have a fitted effect of over 45% in size
Summary of the method: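 Steps: plate MDA-kb2 cells, rest 5 hr at 37C without CO2; pin in compounds in DMSO; add R1881 to 0.5 nM final; incubate 16 hr; add CellTiter-Fluor, 30 min; read fluorescence.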

[3] = target: Estrogen receptor (Homo sapiens) (UniProt P03372); experiment: qHTS assay to identify small molecule antagonists of the estrogen receptor alpha (ER-alpha) signaling pathway using the BG1 cell line in the presence of 0.1 nM 17-beta-estradiol (AID 1259244); further: nearly all actives have a fitted effect of over 50% in size; further: potency means the concentration at half of the fitted maximal effect
Summary of the method: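 Antagonist mode: compounds in DMSO are pinned onto VM7Luc4E2 reporter cells, 0.1 nM final 17beta-estradiol is added, and after 22 h at 37C luciferase luminescence is measured with ONE-Glo.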

[4] = qHTS assay to identify small molecule HDAC inhibitors (AID 1259364);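 further: wild-type HCT-116 cells with endogenous class I/II HDAC activity; top concentration of the series differs between compounds; nearly all actives have a fitted effect of over 45% in size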
Summary of the method: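 Cells (HCT-116, wild type) are seeded at 1,500 per well, incubated overnight, treated with compound in DMSO for 2 hr, then developed with HDAC-Glo I/II reagent for 30 min at room temperature.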

[5] = qHTS assay to identify small molecule HDAC inhibitors - cell viability counter screen (AID 1259365); further: series mostly up to about 92 µM; nearly all actives have a fitted effect of over 50% in size
Summary of the method: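 HCT-116 wild-type, overnight attachment; 2hr drug exposure, 37C; CellTiter-Glo luminescent ATP readout after 30min RT.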

[6] = qHTS assay to identify small molecule agonists of the sonic hedgehog signaling (Shh) pathway - cell viability counter screen (AID 1259366); further: nearly all actives have a fitted effect of over 50% in size
Summary of the method: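 Compounds in DMSO were pin-transferred onto 3T3 Gli1-Luc cells that had settled 4hr; plates then stood 24hr at 37C and 5% CO2. One hour before the end, CellTiter-Fluor was added and fluorescence recorded.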

[7] = qHTS assay to identify small molecule antagonists of the sonic hedgehog signaling (Shh) pathway - cell viability counter screen (AID 1259367); further: nearly all actives have a fitted effect of over 55% in size; further: potency means the concentration at half of the fitted maximal effect
Summary of the method: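 CellTiter-Fluor signal in conditioned medium-stimulated 3T3 Gli1-Luc cells, 23 hr compound exposure, 37C.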

[8] = qHTS assay to identify small molecule agonists of the sonic hedgehog signaling (Shh) pathway (AID 1259368; calls by dose curve;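 further: NIH/3T3-derived 3T3Gli1-Luc cells carrying a stable Gli1-driven firefly luciferase reporter; series mostly up to about 92 µM; nearly all actives have a fitted effect of over 15% in size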)
Summary of the method: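 Cells of a mouse NIH/3T3 clone stably expressing luciferase under the Gli1 transcriptional response element are exposed to test chemicals for 24 hr at 37 C. Pathway activation is detected as a rise in luminescence.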

[9] = qHTS assay to identify small molecule antagonists of the sonic hedgehog signaling (Shh) pathway (AID 1259369; calls by dose curve; further: nearly all actives have a fitted effect of over 45% in size; further: potency means the concentration at half of the fitted maximal effect)
Summary of the method: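 Cells are plated and held 4hr at 37 C, compounds (DMSO) are pinned in, conditioned medium is added to stimulate the pathway, and after 24hr luciferase reagent is added for 30min before luminescence is read.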

[10] = target: Estrogen receptor beta (Homo sapiens) (UniProt Q92731); experiment: qHTS assay to identify small molecule agonists of the estrogen receptor beta (ER-beta) signaling pathway (AID 1259377; active means well fitted activation curve with a large enough effect in the signal ratio in the repeat runs, not every such curve was filed as active; the % refers to the signal ratio)
Summary of the method: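 qHTS in ER-beta-UAS-bla HEK293T cells: 6 hr settling, then 16 hr compound at 37C, then LiveBLAzer substrate 2 h at RT before fluorescence reading.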

[11] = target: Estrogen receptor beta (Homo sapiens) (UniProt Q92731); experiment: qHTS assay to identify small molecule antagonists of the estrogen receptor beta (ER-beta) signaling pathway (AID 1259378; active means well fitted inhibition curve with a large enough effect in the signal ratio in the repeat runs, not every such curve was filed as active; the % refers to the signal ratio; further: potency means the concentration at half of the fitted maximal effect)
Summary of the method: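 Antagonist mode: compounds added to beta-lactamase reporter HEK293T ER-beta-UAS cells stimulated with E2 (1nM final), 16 hr at 37C. LiveBLAzer B/G FRET substrate, 2 hours room temperature, fluorescence read-out.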

[12] = qHTS assay to identify small molecule agonists of the androgen receptor (AR) signaling pathway in the presence of an antagonist - cell viability counter screen (AID 1259379);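 further: MDA-kb2 human breast cancer cells carrying an MMTV luciferase reporter; series mostly up to about 92 µM; nearly all actives have a fitted effect of over 25% in size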
Summary of the method: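 Cytotoxicity is assessed by CellTiter-Fluor in MDA-kb2 cells carrying an MMTV-driven luciferase reporter. Cells receive 3.0uM nilutamide plus compounds at 15 concentrations and incubate 16 hr at 37C without CO2 before fluorescence reading.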

[13] = qHTS assay to identify small molecule agonists of the estrogen receptor beta (ER-beta) signaling pathway - cell viability counter screen (AID 1259380); further: nearly all actives have a fitted effect of over 30% in size
Summary of the method: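 Cytotoxicity is measured in parallel with the reporter screen: after 16 hr compound exposure at 37C and a 2 hr LiveBLAzer step, CellTiter-Glo is added to the same ER-beta-UAS-bla HEK293T wells and luminescence read after 30 min.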

[14] = qHTS assay to identify small molecule antagonists of the estrogen receptor beta (ER-beta) signaling pathway - cell viability counter screen (AID 1259382);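 further: HEK293T cells carrying ER-beta-UAS-bla reporter stimulated with estradiol; series mostly up to about 92 µM; nearly all actives have a fitted effect of over 55% in size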
Summary of the method: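 Cytotoxicity counter screen multiplexed with the beta-lactamase antagonist assay: GripTite HEK293T ER-beta-bla cells were treated 16 hr with test chemicals in the presence of 1nM 17-beta-estradiol, and viability was measured by CellTiter-Glo.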

[15] = target: Estrogen receptor (Homo sapiens) (UniProt P03372); experiment: qHTS assay to identify small molecule agonists of the estrogen receptor alpha (ER-alpha) signaling pathway in the presence of an antagonist (AID 1259383; calls by dose curve; further: top concentration of the series differs between compounds; nearly all actives have a fitted effect of over 15% in size)
Summary of the method: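 Agonist-mode confirmation in the presence of the ER antagonist ICI-182,780 at 10.0nM final. Breast-derived VM7Luc4E2 reporter cells were exposed to compounds for 22hr, and ERE-driven luciferase was quantified by luminescence.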

[16] = qHTS assay to identify small molecule agonists or antagonists of the thyroid stimulating hormone receptor (TSHR) signaling pathway - wild type cell line counter screen (AID 1259384; calls by dose curve)
Summary of the method: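 Counter screen in untransfected Hek293: compounds (15-point titration, triplicate) plus phosphodiesterase inhibitor Ro20-1724 added after 18 h plating; 30 min RT. Intracellular cAMP via competitive d2/cryptate immunoassay, 1 h incubation.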

[17] = target: Thyrotropin receptor (Homo sapiens) (UniProt P16473); experiment: qHTS assay to identify small molecule antagonists of the thyroid stimulating hormone receptor (TSHR) signaling pathway (AID 1259385; calls by dose curve; further: nearly all actives have a fitted effect of over 20% in size)
Summary of the method: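 Antagonist mode: compound-treated TSHR-expressing HEK293 cells were stimulated with 1.5 ng/mL TSH (final) in presence of Ro20-1724 for 30 min at RT. HTRF cAMP detection after 1 h; each compound tested at 15 concentrations, triplicate.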

[18] = qHTS assay to identify small molecule phospholipidosis (PLD) inducers (AID 1259344; active means well fitted curve in the direction sought with a large enough effect; an effect the other way counts as inactive or inconclusive)
Summary of the method: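 Accumulated phospholipid, stained red by LipidTOX during 24 h compound treatment of HepG2 cells at 37 C, is quantified from images as pit number and intensity, normalised per cell using Hoechst-stained nuclei.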

[19] = target: Androgen receptor (Homo sapiens) (UniProt P10275); experiment: qHTS assay to identify small molecule antagonists of the androgen receptor (AR) signaling pathway using the MDA cell line in the presence of 0.5 nM R1881 (AID 1259243); further: nearly all actives have a fitted effect of over 50% in size
Summary of the method: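 Stably transfected MDA-kb2 cells express luciferase from an MMTV promoter bearing both AR and GR response elements. Compounds plus 0.5 nM R1881 (final) were incubated 16 hr at 37C without CO2, then luminescence measured.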

[20] = target: Androgen receptor (Homo sapiens) (UniProt P10275); experiment: qHTS assay to identify small molecule agonists of the androgen receptor (AR) signaling pathway in the presence of an antagonist (AID 1259381; calls by dose curve; further: nearly all actives have a fitted effect of over 15% in size)
Summary of the method: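 Agonist-mode confirmation screen: human MDA-kb2 cells stably expressing luciferase under an MMTV promoter bearing AR and GR response elements, co-treated with 3.0uM nilutamide (final). Luminescence measured after 16hr compound incubation.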

Measured: Potency

Sequence of Estrogen receptor beta (Homo sapiens) (Q92731 whole entry, looked up): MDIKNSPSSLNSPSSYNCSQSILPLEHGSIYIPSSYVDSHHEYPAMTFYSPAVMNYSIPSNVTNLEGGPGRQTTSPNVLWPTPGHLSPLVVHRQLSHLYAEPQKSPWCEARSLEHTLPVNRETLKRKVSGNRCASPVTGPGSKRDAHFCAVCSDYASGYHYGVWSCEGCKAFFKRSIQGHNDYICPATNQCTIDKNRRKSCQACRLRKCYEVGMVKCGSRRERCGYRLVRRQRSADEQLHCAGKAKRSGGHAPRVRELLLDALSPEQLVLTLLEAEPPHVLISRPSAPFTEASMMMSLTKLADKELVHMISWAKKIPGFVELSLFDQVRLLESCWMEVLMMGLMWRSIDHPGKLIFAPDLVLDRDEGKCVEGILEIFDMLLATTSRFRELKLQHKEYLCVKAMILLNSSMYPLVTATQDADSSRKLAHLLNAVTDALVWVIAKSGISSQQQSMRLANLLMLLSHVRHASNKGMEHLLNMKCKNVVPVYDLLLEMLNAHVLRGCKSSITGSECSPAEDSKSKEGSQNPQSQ
Sequence of Estrogen receptor (Homo sapiens) (P03372 whole entry, looked up): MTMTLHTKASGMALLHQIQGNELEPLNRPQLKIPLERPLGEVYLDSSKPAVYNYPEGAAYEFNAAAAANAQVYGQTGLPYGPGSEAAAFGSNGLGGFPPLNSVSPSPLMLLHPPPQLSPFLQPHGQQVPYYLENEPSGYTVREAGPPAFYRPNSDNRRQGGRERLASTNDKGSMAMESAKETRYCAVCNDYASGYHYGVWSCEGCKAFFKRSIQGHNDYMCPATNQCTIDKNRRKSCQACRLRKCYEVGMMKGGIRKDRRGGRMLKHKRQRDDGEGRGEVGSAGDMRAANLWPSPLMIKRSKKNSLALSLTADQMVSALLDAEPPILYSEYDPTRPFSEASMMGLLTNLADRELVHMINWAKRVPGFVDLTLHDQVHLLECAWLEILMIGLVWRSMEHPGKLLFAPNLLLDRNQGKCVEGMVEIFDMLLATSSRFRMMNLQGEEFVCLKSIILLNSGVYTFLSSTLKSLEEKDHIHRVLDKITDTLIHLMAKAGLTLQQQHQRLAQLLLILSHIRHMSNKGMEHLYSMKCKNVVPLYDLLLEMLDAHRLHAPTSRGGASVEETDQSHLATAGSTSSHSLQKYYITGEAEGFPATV
Sequence of Thyrotropin receptor (Homo sapiens) (P16473 whole entry, looked up): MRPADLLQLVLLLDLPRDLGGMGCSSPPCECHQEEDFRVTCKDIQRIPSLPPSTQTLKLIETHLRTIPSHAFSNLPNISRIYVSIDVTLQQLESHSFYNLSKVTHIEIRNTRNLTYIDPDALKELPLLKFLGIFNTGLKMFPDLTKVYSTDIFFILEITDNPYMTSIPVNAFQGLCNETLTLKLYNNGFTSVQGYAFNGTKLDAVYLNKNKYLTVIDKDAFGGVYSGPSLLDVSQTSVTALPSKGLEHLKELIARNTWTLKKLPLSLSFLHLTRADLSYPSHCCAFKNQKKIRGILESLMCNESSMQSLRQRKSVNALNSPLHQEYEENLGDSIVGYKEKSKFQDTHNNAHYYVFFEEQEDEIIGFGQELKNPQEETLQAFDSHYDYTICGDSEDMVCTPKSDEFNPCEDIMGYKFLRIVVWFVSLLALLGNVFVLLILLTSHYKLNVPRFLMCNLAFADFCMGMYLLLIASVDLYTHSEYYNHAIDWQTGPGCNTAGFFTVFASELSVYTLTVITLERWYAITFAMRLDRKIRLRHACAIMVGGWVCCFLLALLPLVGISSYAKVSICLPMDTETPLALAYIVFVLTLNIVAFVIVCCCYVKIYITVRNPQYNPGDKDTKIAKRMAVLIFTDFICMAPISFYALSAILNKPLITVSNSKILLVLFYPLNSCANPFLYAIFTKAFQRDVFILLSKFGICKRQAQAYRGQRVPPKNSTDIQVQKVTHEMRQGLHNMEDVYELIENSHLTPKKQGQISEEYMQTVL
Sequence of Androgen receptor (Homo sapiens) (P10275 whole entry, looked up): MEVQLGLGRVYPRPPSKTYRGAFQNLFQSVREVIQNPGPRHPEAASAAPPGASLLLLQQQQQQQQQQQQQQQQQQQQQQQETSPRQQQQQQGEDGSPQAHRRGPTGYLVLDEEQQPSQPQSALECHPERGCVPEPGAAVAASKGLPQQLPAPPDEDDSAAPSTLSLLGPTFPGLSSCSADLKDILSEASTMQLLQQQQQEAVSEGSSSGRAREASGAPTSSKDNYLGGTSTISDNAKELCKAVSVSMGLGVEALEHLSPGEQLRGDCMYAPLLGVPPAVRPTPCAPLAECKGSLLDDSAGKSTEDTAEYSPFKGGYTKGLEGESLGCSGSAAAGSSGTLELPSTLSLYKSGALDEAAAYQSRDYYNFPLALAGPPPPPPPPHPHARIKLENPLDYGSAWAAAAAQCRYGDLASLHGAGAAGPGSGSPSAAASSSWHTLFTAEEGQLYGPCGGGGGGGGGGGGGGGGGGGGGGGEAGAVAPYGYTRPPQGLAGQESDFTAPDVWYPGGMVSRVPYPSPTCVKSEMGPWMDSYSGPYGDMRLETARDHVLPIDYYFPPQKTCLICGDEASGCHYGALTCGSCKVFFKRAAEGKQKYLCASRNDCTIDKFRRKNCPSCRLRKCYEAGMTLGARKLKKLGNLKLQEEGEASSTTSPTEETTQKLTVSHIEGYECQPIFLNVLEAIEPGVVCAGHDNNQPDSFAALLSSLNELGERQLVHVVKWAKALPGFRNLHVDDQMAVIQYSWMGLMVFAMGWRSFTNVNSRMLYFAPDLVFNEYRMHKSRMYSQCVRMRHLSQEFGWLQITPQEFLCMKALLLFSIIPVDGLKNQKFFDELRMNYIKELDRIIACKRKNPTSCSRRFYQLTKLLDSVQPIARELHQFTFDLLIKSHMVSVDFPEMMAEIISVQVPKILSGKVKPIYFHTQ

C=CC(=C)C
not listed: [18] | [19] | [20]
inactive: all other assays above

CC(Cc1ccc2c(c1)OCO2)NO (stereo not drawn)
not listed: [4] | [10] | [11] | [19] | [20]
inactive: all other assays above

BrCC(Br)(Br)Br
not listed: [12] | [16] | [17] | [18] | [19] | [20]
inactive: all other assays above

CCN(CC)C(=O)N[C@@H]1C=C2c3cccc4[nH]cc(c34)C[C@@H]2N(C)C1
not listed: [7] | [10] | [11] | [19] | [20]
inactive: all other assays above

CSC(=O)c1c(C(F)F)nc(C(F)(F)F)c(C(=O)SC)c1CC(C)C
not listed: [11] | [13] | [18] | [19] | [20]
inactive: all other assays above

O=c1[nH]c(Cl)c(Cl)cc1Cl
inactive: [1] | [2] | [19] | [5] | [7] | [8] | [9] | [12] | [20] | [16] | [17]

O=[N+]([O-])c1ccc(Cl)c(Cl)c1Cl
not listed: [13] | [17] | [18] | [19] | [20]
inactive: all other assays above

O=C(O)[C@H](O)[C@@H](O)C(=O)O
not listed: [10] | [11] | [15] | [16] | [17] | [18] | [19] | [20]
inactive: all other assays above

COP(=S)(NC(C)C)Oc1ccc(C)cc1[N+](=O)[O-] (stereo not drawn)
active: [3] 17.2 µM | [11] 30.6 µM
not listed: [15] | [18] | [19] | [20]
inactive: all other assays above

COc1nc(C)nc(NC(=O)NS(=O)(=O)c2ccccc2Cl)n1
not listed: [10] | [15] | [18] | [19] | [20]
inactive: all other assays above

CC(C)N(C(=O)SC/C(Cl)=C/Cl)C(C)C
not listed: [11] | [15] | [18] | [19] | [20]
inactive: all other assays above

ClC1=C(Cl)[C@]2(Cl)[C@@H]3[C@H]4C[C@H]([C@@H]5O[C@H]45)[C@@H]3[C@@]1(Cl)C2(Cl)Cl
active: [7] 68.5 µM | [9] 24.3 µM
not listed: [6] | [10] | [11] | [19] | [20]
inactive: all other assays above

Cc1ccc2cc3c(ccc4ccccc43)c3c2c1CC3
active: [3] 0.546 µM
not listed: [10] | [18] | [19] | [20]
inactive: all other assays above

O=C(Cl)c1ccccc1F
not listed: [18] | [19] | [20]
inactive: all other assays above
